# Data published in PMC7862700, “An all-to-all approach to the identification of sequence-specific readers for epigenetic DNA modifications on cytosine”.
# Tests used:
# Assay in all cases: DAPPL (digital affinity profiling via proximity ligation, sequencing); 10 mM Tris-HCl pH 7.5, 50 mM NaCl, 1 mM DTT, 4% glycerol, room temperature, 30 min; GST-TFs on glutathione beads, 16-mer random dsDNA library, 0.1% formaldehyde crosslink after washing; high values mean tight binding
# FLI1 = target: T1, FLI1 (Homo sapiens, UniProt Q01543 1-452); conditions: protein: recombinant; tags: N-terminal GST; dsDNA, one strand shown
# T1 sequence: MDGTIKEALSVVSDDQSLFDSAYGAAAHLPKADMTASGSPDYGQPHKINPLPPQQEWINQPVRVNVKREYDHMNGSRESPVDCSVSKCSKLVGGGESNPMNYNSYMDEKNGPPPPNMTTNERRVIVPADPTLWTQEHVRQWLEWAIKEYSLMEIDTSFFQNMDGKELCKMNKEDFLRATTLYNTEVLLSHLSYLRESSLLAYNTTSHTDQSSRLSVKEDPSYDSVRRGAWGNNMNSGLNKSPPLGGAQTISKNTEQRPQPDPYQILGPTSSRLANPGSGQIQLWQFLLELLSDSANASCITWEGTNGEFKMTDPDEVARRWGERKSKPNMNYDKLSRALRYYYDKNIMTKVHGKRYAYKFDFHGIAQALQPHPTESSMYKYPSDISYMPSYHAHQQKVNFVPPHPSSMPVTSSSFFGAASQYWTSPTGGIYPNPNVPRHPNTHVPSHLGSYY
# Outline: (§1)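 Human transcription factors carrying a GST fusion were produced in yeast, bound to glutathione beads, tagged with DNA barcodes and pooled together with a tag-only sample. Each pool was held with 200 nmole of a random double-stranded 16-mer DNA library in Tris/NaCl/DTT/glycerol buffer for 30 min at room temperature, then washed, crosslinked in 0.1% formaldehyde, proximity-ligated with BsaI/T4 ligase (1 h, 37 °C), PCR-amplified and sequenced on an Illumina NextSeq500. Binding signal is the read frequency of each hexamer for a given factor divided by its frequency in the tag-only sample.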
# ELK1 = target: T2, ELK1 (Homo sapiens, UniProt P19419 1-428); conditions: protein: recombinant; tags: N-terminal GST; dsDNA, one strand shown
# T2 sequence: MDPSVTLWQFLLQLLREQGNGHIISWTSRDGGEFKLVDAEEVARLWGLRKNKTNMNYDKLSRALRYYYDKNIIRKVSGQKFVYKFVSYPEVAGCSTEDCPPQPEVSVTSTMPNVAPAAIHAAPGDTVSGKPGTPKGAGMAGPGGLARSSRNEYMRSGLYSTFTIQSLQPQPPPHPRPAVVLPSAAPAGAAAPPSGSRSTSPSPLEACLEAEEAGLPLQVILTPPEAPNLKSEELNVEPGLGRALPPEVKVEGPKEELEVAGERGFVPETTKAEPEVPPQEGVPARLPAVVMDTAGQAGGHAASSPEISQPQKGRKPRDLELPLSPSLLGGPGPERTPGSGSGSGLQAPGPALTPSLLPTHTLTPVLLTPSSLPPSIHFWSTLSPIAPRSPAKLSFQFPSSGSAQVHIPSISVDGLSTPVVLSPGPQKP
# Outline: as §1
# GABPA = target: T3, GABPA (Homo sapiens, UniProt Q06546 1-454); conditions: protein: recombinant; tags: N-terminal GST; dsDNA, one strand shown
# T3 sequence: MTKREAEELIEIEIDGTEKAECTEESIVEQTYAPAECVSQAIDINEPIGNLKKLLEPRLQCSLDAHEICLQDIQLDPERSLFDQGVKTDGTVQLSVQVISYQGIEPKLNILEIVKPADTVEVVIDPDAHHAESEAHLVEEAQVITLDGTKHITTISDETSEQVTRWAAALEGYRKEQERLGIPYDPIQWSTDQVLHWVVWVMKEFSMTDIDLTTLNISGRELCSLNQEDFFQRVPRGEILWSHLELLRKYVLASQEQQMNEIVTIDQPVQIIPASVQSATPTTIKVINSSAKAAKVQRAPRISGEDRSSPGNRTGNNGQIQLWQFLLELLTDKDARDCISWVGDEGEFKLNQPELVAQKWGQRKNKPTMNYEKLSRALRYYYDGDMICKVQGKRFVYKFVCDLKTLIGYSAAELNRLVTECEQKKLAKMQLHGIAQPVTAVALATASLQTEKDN
# Outline: as §1
# ERG = target: T4, ERG (Homo sapiens, UniProt P11308 1-479); conditions: protein: recombinant; tags: N-terminal GST; dsDNA, one strand shown
# T4 sequence: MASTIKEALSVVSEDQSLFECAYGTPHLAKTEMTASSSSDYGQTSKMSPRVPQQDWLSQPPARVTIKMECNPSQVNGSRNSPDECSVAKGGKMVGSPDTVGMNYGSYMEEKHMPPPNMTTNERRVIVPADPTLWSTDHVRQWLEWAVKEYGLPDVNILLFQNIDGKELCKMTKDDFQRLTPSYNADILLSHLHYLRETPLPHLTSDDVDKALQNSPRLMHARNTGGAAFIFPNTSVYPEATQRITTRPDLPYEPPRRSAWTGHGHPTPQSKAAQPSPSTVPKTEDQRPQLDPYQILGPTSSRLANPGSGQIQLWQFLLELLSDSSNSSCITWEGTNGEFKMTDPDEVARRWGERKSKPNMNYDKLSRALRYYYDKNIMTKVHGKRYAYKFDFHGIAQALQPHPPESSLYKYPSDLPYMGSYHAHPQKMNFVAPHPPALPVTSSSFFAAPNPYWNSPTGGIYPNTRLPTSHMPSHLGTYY
# Outline: as §1
# ELF1 = ELF1 (Homo sapiens, UniProt P32519 1-619); conditions: protein: recombinant; tags: N-terminal GST; dsDNA, one strand shown
# Outline: as §1
# EHF = target: T5, EHF (Homo sapiens, UniProt Q9NZC4 1-300); conditions: protein: recombinant; tags: N-terminal GST; dsDNA, one strand shown
# T5 sequence: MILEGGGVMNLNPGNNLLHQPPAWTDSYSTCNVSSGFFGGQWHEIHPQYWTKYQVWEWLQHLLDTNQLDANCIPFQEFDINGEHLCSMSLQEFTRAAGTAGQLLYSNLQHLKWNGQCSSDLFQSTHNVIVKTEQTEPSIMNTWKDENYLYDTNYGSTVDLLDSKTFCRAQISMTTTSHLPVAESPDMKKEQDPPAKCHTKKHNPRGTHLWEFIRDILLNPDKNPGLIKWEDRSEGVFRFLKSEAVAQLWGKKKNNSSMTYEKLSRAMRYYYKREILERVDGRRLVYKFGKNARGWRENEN
# Outline: as §1
# SPI1 = SPI1 (Homo sapiens, UniProt P17947 1-270); conditions: protein: recombinant; tags: N-terminal GST; dsDNA, one strand shown
# Outline: as §1
# SPIB = SPIB (Homo sapiens, UniProt Q01892 1-262); conditions: protein: recombinant; tags: N-terminal GST; dsDNA, one strand shown
# Outline: as §1
# ELK3 = target: T6, ELK3 (Homo sapiens, UniProt P41970 1-407); conditions: protein: recombinant; tags: N-terminal GST; dsDNA, one strand shown
# T6 sequence: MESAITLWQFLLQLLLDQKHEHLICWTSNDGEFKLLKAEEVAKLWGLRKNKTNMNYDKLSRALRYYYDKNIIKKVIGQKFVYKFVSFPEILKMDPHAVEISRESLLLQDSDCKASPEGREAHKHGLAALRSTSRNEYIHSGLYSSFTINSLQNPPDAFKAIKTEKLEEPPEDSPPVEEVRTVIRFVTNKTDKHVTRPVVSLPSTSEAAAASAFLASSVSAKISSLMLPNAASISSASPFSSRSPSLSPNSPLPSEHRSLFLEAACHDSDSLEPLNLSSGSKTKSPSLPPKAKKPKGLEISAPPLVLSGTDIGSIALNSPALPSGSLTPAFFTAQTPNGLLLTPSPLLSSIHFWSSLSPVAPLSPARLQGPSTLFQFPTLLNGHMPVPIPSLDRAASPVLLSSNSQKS
# Outline: as §1
# FEV = target: T7, FEV (Homo sapiens, UniProt Q99581 1-238); conditions: protein: recombinant; tags: N-terminal GST; dsDNA, one strand shown
# T7 sequence: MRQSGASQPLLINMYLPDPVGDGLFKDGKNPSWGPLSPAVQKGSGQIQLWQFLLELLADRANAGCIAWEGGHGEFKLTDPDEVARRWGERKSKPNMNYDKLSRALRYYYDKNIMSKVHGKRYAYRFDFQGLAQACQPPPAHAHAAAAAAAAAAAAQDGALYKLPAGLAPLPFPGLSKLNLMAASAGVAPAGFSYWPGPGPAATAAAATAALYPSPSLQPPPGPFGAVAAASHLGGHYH
# Outline: as §1
# ETV5 = ETV5 (Homo sapiens, UniProt P41161 1-510); conditions: protein: recombinant; tags: N-terminal GST; dsDNA, one strand shown
# Outline: as §1
# HSF1 = HSF1 (Homo sapiens, UniProt Q00613 1-529); conditions: protein: recombinant; tags: N-terminal GST; chain copies: 3; dsDNA, one strand shown
# Outline: as §1
# SPIC = target: T8, SPIC (Homo sapiens, UniProt Q8N5J4 1-248); conditions: protein: recombinant; tags: N-terminal GST; dsDNA, one strand shown
# T8 sequence: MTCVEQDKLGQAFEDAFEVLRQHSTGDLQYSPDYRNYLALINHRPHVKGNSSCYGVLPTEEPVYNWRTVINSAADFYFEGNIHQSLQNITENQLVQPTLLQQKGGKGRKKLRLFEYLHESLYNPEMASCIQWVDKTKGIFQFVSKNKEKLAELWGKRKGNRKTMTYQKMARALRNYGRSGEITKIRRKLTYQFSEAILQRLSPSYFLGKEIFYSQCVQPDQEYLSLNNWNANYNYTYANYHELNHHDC
# Outline: as §1
# ELF4 = ELF4 (Homo sapiens, UniProt Q99607 1-663); conditions: protein: recombinant; tags: N-terminal GST; dsDNA, one strand shown
# Outline: as §1
# ELK4 = target: T9, ELK4 (Homo sapiens, UniProt P28324-2 1-405); conditions: protein: recombinant; tags: N-terminal GST; dsDNA, one strand shown
# T9 sequence: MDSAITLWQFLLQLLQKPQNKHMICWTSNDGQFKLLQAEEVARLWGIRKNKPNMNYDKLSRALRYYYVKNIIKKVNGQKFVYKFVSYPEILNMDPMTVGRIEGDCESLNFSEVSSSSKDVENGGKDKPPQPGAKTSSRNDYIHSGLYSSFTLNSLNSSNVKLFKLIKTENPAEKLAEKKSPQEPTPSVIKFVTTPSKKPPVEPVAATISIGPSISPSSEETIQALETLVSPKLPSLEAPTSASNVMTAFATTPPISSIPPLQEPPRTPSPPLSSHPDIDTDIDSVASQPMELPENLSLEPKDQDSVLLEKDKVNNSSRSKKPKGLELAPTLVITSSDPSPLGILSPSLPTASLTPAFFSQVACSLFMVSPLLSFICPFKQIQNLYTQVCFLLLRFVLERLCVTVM
# Outline: as §1
# ETV2 = target: T10, ETV2 (Homo sapiens, UniProt O00321 1-342); conditions: protein: recombinant; tags: N-terminal GST; dsDNA, one strand shown
# T10 sequence: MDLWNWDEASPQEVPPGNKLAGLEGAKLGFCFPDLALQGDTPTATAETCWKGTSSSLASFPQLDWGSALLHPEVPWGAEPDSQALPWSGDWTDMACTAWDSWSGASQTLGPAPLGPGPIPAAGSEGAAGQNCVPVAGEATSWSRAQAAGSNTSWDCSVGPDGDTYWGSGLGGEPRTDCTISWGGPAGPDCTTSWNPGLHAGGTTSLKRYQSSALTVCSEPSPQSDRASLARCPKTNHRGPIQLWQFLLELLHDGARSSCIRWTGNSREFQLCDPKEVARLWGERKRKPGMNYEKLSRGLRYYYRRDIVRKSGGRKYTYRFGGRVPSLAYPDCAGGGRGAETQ
# Outline: as §1
# ETV1 = ETV1 (Homo sapiens, UniProt P50549 1-477); conditions: protein: recombinant; tags: N-terminal GST; dsDNA, one strand shown
# Outline: as §1
# Sequence of ETV1 (P50549 whole entry): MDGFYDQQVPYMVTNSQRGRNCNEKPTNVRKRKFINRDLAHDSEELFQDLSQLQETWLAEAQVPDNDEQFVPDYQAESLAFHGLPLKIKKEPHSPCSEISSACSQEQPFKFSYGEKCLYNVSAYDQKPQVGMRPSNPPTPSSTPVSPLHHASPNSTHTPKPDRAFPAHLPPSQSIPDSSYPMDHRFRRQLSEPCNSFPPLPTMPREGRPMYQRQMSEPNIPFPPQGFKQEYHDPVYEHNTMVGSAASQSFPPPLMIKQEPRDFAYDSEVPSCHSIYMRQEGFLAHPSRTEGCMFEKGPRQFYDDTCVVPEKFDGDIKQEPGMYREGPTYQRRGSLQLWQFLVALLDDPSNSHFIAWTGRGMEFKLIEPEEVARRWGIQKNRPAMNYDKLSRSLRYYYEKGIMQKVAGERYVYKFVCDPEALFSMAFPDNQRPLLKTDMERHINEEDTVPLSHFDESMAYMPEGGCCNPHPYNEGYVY
# Sequence of ETV5 (P41161 whole entry): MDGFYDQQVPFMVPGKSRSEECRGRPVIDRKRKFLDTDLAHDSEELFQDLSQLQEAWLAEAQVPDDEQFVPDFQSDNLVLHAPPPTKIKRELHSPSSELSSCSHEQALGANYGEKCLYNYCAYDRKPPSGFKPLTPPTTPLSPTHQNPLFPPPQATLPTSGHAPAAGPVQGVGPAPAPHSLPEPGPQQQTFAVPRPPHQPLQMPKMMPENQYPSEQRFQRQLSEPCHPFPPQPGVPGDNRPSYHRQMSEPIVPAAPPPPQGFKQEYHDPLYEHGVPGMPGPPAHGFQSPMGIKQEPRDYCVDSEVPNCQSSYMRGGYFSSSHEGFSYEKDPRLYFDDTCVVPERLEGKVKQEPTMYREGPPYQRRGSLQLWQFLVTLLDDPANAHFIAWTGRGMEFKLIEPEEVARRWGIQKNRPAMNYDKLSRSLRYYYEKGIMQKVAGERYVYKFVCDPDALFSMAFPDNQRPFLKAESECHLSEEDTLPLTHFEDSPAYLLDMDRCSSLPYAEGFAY
# Sequence of ELF1 (P32519 whole entry): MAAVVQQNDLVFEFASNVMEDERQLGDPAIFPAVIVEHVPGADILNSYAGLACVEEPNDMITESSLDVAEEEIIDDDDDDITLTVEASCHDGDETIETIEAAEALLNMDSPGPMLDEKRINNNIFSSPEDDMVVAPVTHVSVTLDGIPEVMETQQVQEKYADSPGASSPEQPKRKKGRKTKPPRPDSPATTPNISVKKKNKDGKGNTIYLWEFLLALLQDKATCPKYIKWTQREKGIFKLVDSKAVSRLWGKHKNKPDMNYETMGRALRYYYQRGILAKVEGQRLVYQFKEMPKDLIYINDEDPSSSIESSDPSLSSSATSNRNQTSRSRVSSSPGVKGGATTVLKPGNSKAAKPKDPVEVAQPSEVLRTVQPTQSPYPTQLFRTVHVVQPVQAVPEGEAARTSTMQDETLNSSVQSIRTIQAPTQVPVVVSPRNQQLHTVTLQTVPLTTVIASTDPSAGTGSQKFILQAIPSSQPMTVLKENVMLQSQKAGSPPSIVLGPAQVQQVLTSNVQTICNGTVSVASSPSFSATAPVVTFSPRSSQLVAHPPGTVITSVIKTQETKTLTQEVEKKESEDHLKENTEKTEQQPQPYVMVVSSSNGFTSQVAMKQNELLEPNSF
# Sequence of ELF4 (Q99607 whole entry): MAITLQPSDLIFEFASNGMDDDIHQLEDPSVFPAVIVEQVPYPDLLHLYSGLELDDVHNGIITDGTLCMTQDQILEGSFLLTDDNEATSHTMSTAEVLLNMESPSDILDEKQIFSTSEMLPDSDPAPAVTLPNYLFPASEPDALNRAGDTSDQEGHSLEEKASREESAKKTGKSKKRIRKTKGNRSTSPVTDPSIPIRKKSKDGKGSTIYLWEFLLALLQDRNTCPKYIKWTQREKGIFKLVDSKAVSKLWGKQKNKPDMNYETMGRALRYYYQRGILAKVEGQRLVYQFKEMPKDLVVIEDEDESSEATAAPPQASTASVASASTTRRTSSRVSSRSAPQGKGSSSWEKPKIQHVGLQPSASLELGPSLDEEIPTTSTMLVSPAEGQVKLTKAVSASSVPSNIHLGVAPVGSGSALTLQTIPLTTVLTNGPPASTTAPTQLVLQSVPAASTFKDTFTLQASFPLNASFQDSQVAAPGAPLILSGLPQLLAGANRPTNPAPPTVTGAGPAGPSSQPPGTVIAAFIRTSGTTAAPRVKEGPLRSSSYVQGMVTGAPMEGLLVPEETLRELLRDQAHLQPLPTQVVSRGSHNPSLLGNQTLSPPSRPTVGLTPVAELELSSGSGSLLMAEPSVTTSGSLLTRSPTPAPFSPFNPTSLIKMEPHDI
# Sequence of HSF1 (Q00613 whole entry): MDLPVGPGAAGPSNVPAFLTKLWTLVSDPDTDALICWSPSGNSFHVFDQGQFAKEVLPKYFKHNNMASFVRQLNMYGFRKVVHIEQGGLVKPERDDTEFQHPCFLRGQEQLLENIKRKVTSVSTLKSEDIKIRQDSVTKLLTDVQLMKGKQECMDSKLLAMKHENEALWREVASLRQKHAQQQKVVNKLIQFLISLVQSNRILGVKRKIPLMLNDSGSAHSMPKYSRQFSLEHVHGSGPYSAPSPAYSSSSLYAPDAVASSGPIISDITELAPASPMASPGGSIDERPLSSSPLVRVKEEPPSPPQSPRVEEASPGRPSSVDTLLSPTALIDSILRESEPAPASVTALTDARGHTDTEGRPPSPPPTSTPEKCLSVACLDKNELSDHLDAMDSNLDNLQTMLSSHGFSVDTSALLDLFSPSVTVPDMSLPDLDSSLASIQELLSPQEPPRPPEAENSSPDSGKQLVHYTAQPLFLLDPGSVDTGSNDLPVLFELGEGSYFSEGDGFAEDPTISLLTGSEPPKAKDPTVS
# Sequence of SPIB (Q01892 whole entry): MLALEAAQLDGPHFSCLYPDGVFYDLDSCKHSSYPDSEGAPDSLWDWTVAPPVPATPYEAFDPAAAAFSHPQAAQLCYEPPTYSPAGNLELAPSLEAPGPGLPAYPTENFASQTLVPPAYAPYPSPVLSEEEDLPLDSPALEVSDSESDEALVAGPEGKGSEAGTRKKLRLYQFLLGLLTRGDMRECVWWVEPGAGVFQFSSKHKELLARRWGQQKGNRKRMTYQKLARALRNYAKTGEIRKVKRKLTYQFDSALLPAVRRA
sequence,measurement,setting,value
CACTCG,binding signal,FLI1,"1.1 fold enrichment (6-mer frequency, TF over GST control)"
same,binding signal,ELK1,"1.26 fold enrichment (6-mer frequency, TF over GST control)"
same,binding signal,GABPA,"1.08 fold enrichment (6-mer frequency, TF over GST control)"
same,binding signal,ERG,"1.15 fold enrichment (6-mer frequency, TF over GST control)"
same,binding signal,ELF1,"1.2 fold enrichment (6-mer frequency, TF over GST control)"
same,binding signal,EHF,"1.18 fold enrichment (6-mer frequency, TF over GST control)"
same,binding signal,SPI1,"1.01 fold enrichment (6-mer frequency, TF over GST control)"
same,binding signal,SPIB,"1.18 fold enrichment (6-mer frequency, TF over GST control)"
same,binding signal,ELK3,"1.2 fold enrichment (6-mer frequency, TF over GST control)"
same,binding signal,FEV,"1.22 fold enrichment (6-mer frequency, TF over GST control)"
same,binding signal,ETV5,"1.13 fold enrichment (6-mer frequency, TF over GST control)"
same,binding signal,HSF1,"1.16 fold enrichment (6-mer frequency, TF over GST control)"
same,binding signal,SPIC,"1.08 fold enrichment (6-mer frequency, TF over GST control)"
same,binding signal,ELF4,"1.2 fold enrichment (6-mer frequency, TF over GST control)"
same,binding signal,ELK4,"1.24 fold enrichment (6-mer frequency, TF over GST control)"
same,binding signal,ETV2,"1.2 fold enrichment (6-mer frequency, TF over GST control)"
same,binding signal,ETV1,"1.09 fold enrichment (6-mer frequency, TF over GST control)"
CAGATG,binding signal,FLI1,"1.05 fold enrichment (6-mer frequency, TF over GST control)"
same,binding signal,ELK1,"1.09 fold enrichment (6-mer frequency, TF over GST control)"
same,binding signal,GABPA,"1.04 fold enrichment (6-mer frequency, TF over GST control)"
same,binding signal,ERG,"1.09 fold enrichment (6-mer frequency, TF over GST control)"
same,binding signal,ELF1,"1.08 fold enrichment (6-mer frequency, TF over GST control)"
same,binding signal,SPI1,"1 fold enrichment (6-mer frequency, TF over GST control)"
same,binding signal,ETV5,"1.01 fold enrichment (6-mer frequency, TF over GST control)"
same,binding signal,HSF1,"1.01 fold enrichment (6-mer frequency, TF over GST control)"
same,binding signal,SPIC,"1.12 fold enrichment (6-mer frequency, TF over GST control)"
same,binding signal,ELF4,"1.02 fold enrichment (6-mer frequency, TF over GST control)"
same,binding signal,ELK4,"1.06 fold enrichment (6-mer frequency, TF over GST control)"
same,binding signal,ETV2,"1.01 fold enrichment (6-mer frequency, TF over GST control)"
same,binding signal,ETV1,"1.01 fold enrichment (6-mer frequency, TF over GST control)"
